In PubChem BioAssay:
Active and inactive are the calls of the source.

Experiment: ATP-based viability of Huh7 replicon cells – cell-based, CellTiter-Glo luminescence, basal, 48 h, cytotoxicity control for HCV replication inhibitor project, primary screen (AID 1143);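 further: Huh7 hepatoma cells carrying a hepatitis C replication reporter with no stimulus; test concentration not given here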
Conditions: higher = more signal, called active from +8 up or from −8 down

| Structure (SMILES) | z-score |
| --- | --- |
| COC(=O)[C@@]1(Cc2ccc(OC)cc2)[C@H]2c3cc(C(=O)N4CCCC4)n(CCc4ccc(O)c(O)c4)c3C[C@H]2CN1C(=O)c1ccccc1 | -1.27 (inactive) |
| CC(CO)N1C(=O)[C@@H]2C3C(=O)OCCC/C=C\[C@H]3OC23C=CCN(CCN2CCOCC2)C(=O)[C@@H]13 (some centres not stated) | 0.795 (inactive) |
| CC1CC/C=C\[C@H]2OC34C=CCN(Cn5nnc6ccccc65)C(=O)[C@H]3N(CCCCCO)C(=O)[C@@H]4C2C(=O)O1 (some centres not stated) | -1.2 (inactive) |
| COC(=O)C(CC#Cc1ccc2c(c1)[C@]1(C(=O)N2)[C@H](c2ccccc2OCCO)N2[C@H](c3ccccc3)[C@H](c3ccccc3)OC(=O)[C@H]2[C@@H]1C(N)=O)C(=O)OC | -5.98 (inactive) |
| COC(=O)[C@@]1(Cc2ccc(OC)cc2)[C@H]2c3cc(C(=O)N4CCCC4)n(CCSCCO)c3C[C@H]2CN1C(=O)c1ccccc1 | -0.974 (inactive) |
| C=CC[C@@]1(C(=O)N2CCCCC2)N=C(c2ccc(OCCCO)cc2)O[C@@H]1c1ccccc1CN=[N+]=[N-] | -4.96 (inactive) |
| CCOC(=O)C1=C[C@@H](C(C)C)N(S(=O)(=O)c2ccc(C)cc2)[C@H]1c1ccccc1F | -2.77 (inactive) |
| NC(=O)[C@@]1(Cc2ccccc2)N=C(c2ccc(OCCCO)cc2)O[C@H]1c1ccccc1 | -1.51 (inactive) |
| COc1cc2c(cc1O)C(c1cccs1)N(Cc1ccc([N+](=O)[O-])o1)CC2 (configuration not stated) | -1.37 (inactive) |
| COCCCNC(=O)[C@@]1(Sc2ccc(C)cc2)CC(=O)N(Cc2ccccc2Cl)[C@@H]1c1ccc(CO)cc1 | -4.58 (inactive) |
| O=C1N(CCS(=O)(=O)c2ccccc2)c2ccccc2[C@@H]2OC(c3ccc(OCCCO)cc3)=N[C@]12Cc1ccccc1 | -3.61 (inactive) |
| [N-]=[N+]=Nc1ccccc1C[C@]1(C(=O)N2CCCCC2)COC(c2ccc(OCCCO)cc2)=N1 | -4.35 (inactive) |
| COc1ccc(CCNC(=O)[C@@]2(c3ccc([N+](=O)[O-])cc3)CC(=O)N(CC34CC5CC(CC(C5)C3)C4)[C@@H]2c2ccc(CO)cc2I)cc1 | -5.87 (inactive) |
| NCCCCCNC(=O)[C@H]1C[C@H]2C(=O)N3CCC[C@H]3C(=O)N2[C@H]1c1ccc(O)cc1 | 0.173 (inactive) |
| COCCCNC(=O)[C@@]1(CCS(=O)(=O)c2ccccc2)N=C(c2ccc(OCCCO)cc2)O[C@H]1c1ccccc1N=[N+]=[N-] | -5.54 (inactive) |
| COc1ccc([Si](C)(C)[C@@H]2[C@@H](CCn3cc(CCO)nn3)O[C@]3(C(=O)N(Cc4cccc(N5C(=O)c6cccc7cccc5c67)c4)c4ccccc43)[C@H]2C)cc1 | -7.96 (inactive) |
| O=C1OCCC/C=C\[C@H]2OC34C=CCN(c5ccc6ccccc6c5)C(=O)[C@H]3N(CCCCCO)C(=O)[C@@H]4C12 (some centres not stated) | 0.123 (inactive) |
| CN1C(=O)C2C=CC(C(O)c3ccccc3)N(N3CCCCC3)C2C1=O (configuration not stated) | 0.573 (inactive) |
| C=C(C(=O)CC[C@H](OC(C)=O)c1ccccc1OCCO)C(C)C | -8.56 (active) |
| C=C(CCCC)C(=O)CC[C@@H](OC(C)=O)c1ccc(CO)o1 | -1.56 (inactive) |
| CC(C)(C)OC(=O)CC[C@]1(C(=O)NCCN2CCOCC2)COC(c2ccc(OCCCO)cc2)=N1 | -0.102 (inactive) |
| C=CCOC(=O)[C@H]1[C@@H]2C(=O)O[C@@H](c3ccccc3)[C@@H](c3ccccc3)N2[C@@H](c2ccc(OCCOC(=O)[C@H]3C[C@H]4C(=O)N[C@@H](CCCCN(C)C)C(=O)N4[C@H]3c3cccc(OCCO)c3)cc2)[C@]12C(=O)Nc1ccc(I)cc12 | -0.366 (inactive) |
| [N-]=[N+]=Nc1ccccc1C[C@]1(C(=O)NCc2ccccc2)N=C(c2ccc(OCCCO)cc2)O[C@H]1c1ccccc1N=[N+]=[N-] | -4.05 (inactive) |
| CCOC(=O)C1=CC[C@@H](c2ccccc2)N(S(=O)(=O)c2ccc(C)cc2)[C@H]1c1ccc(CC)cc1 | -3.08 (inactive) |
| COCC(=C=CC[C@H](O)c1ccccc1OCCO)CCO | -0.231 (inactive) |
| COc1ccc(C(=O)Nc2ccc(CN3C(=O)[C@]4(O[C@H](CC(=O)N5CCC[C@H]5CO)[C@@H]([Si](C)(C)c5ccc(OC)cc5)[C@@H]4C)c4ccccc43)cc2)cc1 | -4.81 (inactive) |
| C=C(C)[C@@H]1CC=C(C(O)C2C=CC3C(=O)NC(=O)C3N2Nc2ccc(Cl)cc2Cl)CC1 (some centres not stated) | -1.64 (inactive) |
